The record followed here is publication PMC10163288.

B1: il2ra_site2_2erj_normal_mot_HHH_b1_08185_000000063_0001_41_55_H_._HHH_b1_04971_af2_0001_0000600015_0000001_0 (protein)
chain: SSSSSDSAEEALELAKEAYEKGDRSEVELILRYLELSLEDANDPRVEEAYELVEELLEELSSSSS
B2: il2ra_site2_3nfp_normal_mot_HHH_b1_01086_000000225_0001_20_36_H_._HHH_b2_03611_0001_0000300035_0000001_0 (protein)
chain: SSSSSEAEEELERLLRELEELLKRDPEEAHRLSARALNLAYEARDFEIFARLADISFALASSSSS
B3: il2ra_site1_3nfp_sap_16_mot_5dea99290cf7e133ebc5b763b21a7a39_0001_000000141_0001_34_49_H_._ems_3hC_617_0002_0001_0000300017_0000001_0_0001 (protein)
chain: NDKIAERLVRQAVEQNSPRILKKILEDLERVLGDPEEARERLRELLELVLGDPEEVERLLELAEE
B4: il2ra_site1_3nfp_sap_8_mot_93ec910cbd4ebb8dd092c1ac1e61ab37_0001_1_af2_000000101_0001_16_31_H_._22fa1065b69cf192845a0250a7ccff51_0001_1_0001_0000400021_0000001_ … (protein)
chain: SSSSDSVEWLQEMIERAFENNDRRQLRVLIKILEKAAEQFGDPEVEKLLEEAERLLEELNSSSSS
B5: il2ra_site1_3nfp_normal_mot_HHH_b2_04366_af2_000000103_0001_1_19_H_._d3e5e791db42274430e6ef9f54efc4f5_0001_af2_0001_0000100007_0000001_0_af2pred_0001_af2pred_sw … (protein)
chain: SAKEISELLREAARKDPEVSELLWEALRLFVKNEEEALRLLEELLKELGDPLVEEVLRLLEELAK
B6: il2ra_site1_1z92_sap_8_mot_a31c9f16200a66e5ad31ddff700483a3_0001_1_000000069_0001_19_32_H_._HHH_b1_03395_0001_0000300021_0000001_0_0001_af2pred_0001_af2pred_1 (protein)
chain: PEELAEEARELLENGNPEEARKVLEKLAKELGTEEAFKLDLERAERFTGNPEVALKALIAALARH
B7: il2ra_site2_2erj_normal_mot_HHH_b1_06697_000000025_0001_41_54_H_._HHH_b2_03722_0001_0000300007_0000001_0_af2pred_0001_1_af2pred_swapped (protein)
chain: SSSSSDKEEVEERVREILEEAEQVRDPREALKILEKADRLASENNNEEALELIHEVLQRLSSSSS
B8: il2ra_site2_3nfp_sap_15_mot_HHH_b1_07089_af2_000000257_0001_1_17_H_._51cc31007119fa75359d0ea3f4aa2c22_0001_1_0001_0000100009_0000001_0_0001 (protein)
chain: SSSSSAAEDSVHVLKRELEELGDRESIEELERLLEEIKEHNDPRLLLELYALLLRLYEESSSSSS
B9: il2ra_site1_1z92_sap_21_mot_35b94aac26684153dbcc4bf06a514b74_0001_1_000000068_0001_35_49_H_._HEEHE_2006_af2_0001_0000400023_0000001_0_0001_af2pred_0001_af2pred (protein)
chain: SSSSDEEEAAEEIVREVVEKLGLSEEDREALERDAEQSLRRGISERSVKQALEKAAKRERSSSSS
B10: il2ra_site1_1z92_sap_11_mot_HHH_b2_00249_af2_000000052_0001_39_52_H_._HHH_b2_00616_af2_0001_0000400013_0000001_1_0001_af2pred_0001_af2pred (protein)
chain: SSSSSEKRKEALELFEEANELFKRGNDEEAQELLRRALELAEEAGNRVLARAIEQALEDAESSSS
B11: il2ra_site2_2erj_sap_22_mot_HHH_b2_08130_000000073_0001_1_17_H_._HHH_b1_02674_0001_0000300003_0000001_0_0001 (protein)
chain: SSSSDVEELLEEIEELLRRGDREEAERLLHEAAELAFERNDFELFTEVVEVAHEIDRLRVSSSSS
B12: il2ra_site2_3nfp_normal_mot_HHH_b1_01086_000000225_0001_20_36_H_._HHH_b1_01202_0001_0000300006_0000001_0_af2pred_0001_af2pred_swapped (protein)
chain: SSSSDHERFALRAALLEIEVAIEAGDEKKVEKLIERLEILIKRLNDEEMEELLRKLKEELSSSSS
B13: il2ra_site2_3nfp_normal_mot_HHH_b1_00660_af2_000000090_0001_40_57_H_._HHH_b1_07775_af2_0001_0000100002_0000001_1 (protein)
chain: SSSSDEELEEEVEKLLEEAKKIEDKFEAFALVLRAREIAERLGDEELKQLVARVALEIYESSSSS
B14: il2ra_site1_3nfp_normal_mot_eb5a5eebac1e5153f932cc6c3f4b2787_0001_af2_000000065_0001_18_33_H_._31bff7180b20e3ed47766ceefd9934be_0001_af2_0001_0000200025_0000001 … (protein)
chain: DEEKELAELIAEAVEKNDPELLEEVVQELLKKLGDPKEASRLFEELLRKAGLSPEEIYLAMELVV
B15: il2ra_site2_2erj_normal_mot_HHH_b1_04373_af2_000000118_0001_18_33_H_._HHH_b1_02368_af2_0001_0000200015_0000001_0 (protein)
chain: SSSSDEELREEVEELLERAREAYEEGDLELVYELAVEAAHFAARNQDEELLELILEVVERLSSSS
B16: il2ra_site1_1z92_normal_mot_HHH_b1_03515_000000289_0001_1_19_H_._HHH_b2_07175_0001_0000100001_0000001_0 (protein)
chain: SSSSDRLERAAEIIVRVAVEANGLSEEQEKELEELARELVERGLDPLEIIKLLDRLAAELSSSSS
B17: il2ra_site2_2erj_sap_28_mot_HHH_b1_06697_000000025_0001_41_54_H_._HHH_b1_07674_0001_0001200015_0000001_1_0001 (protein)
chain: SSSSSDVKEAYEEIAELLARAAHIKDPEEVRKLLEEAERLAEENNDPFARKYVEFARRDFSSSSS
B18: il2ra_site1_1z92_normal_mot_HHH_b2_01902_af2_000000252_0001_25_40_H_._HHH_b1_06549_af2_0001_0000100014_0000001_0_af2pred_dldesign_0_af2pred (protein)
chain: SSSSSPLERAARQYVDAIKEIAGLSDEQYAELLAEAERLAAAGVPVRDIAKALDKRAAELLSSSS

Only a sample is shown. The hit rate among all sequences tested is not known here. Values without a mark were called inactive.

For this assay, the target named is il2ra, P01589. As to the kind of experiment: yeast display titration.
il2ra, P01589, sequence (P01589 whole entry): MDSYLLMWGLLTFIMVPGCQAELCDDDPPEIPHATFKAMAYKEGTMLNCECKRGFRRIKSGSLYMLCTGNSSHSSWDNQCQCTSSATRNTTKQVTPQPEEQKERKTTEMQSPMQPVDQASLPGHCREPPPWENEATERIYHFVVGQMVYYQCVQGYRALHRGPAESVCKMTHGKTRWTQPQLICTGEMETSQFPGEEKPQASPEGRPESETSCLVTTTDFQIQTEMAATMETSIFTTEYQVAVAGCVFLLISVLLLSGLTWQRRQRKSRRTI
As to B1, the “apparent Kd” value was “no binding seen”.
Regarding B2, the “apparent Kd” value was “no binding seen”.
As to B3, the “apparent Kd” value was “no binding seen”.
Consider B4, for which the “apparent Kd” value is “no binding seen”.
With B5, the “apparent Kd” value is “no binding seen”.
In the case of B6, the “apparent Kd” value is “no binding seen”.
Turning to B7, the “apparent Kd” value is “no binding seen”.
B8: the “apparent Kd” value is “no binding seen”.
Turning to B9, the “apparent Kd” value is “no binding seen”.
Regarding B10, the “apparent Kd” value is “no binding seen”.
Under B11 stands “no binding seen”; under B12, “no binding seen”; under B13, “no binding seen”.
Under B14 stands “no binding seen”; under B15, “no binding seen”; under B16, “no binding seen”.
B17: the “apparent Kd” value is “no binding seen”.
The result for B18 reads “no binding seen”.
